Compound activity deposited in PubChem BioAssay by ICCB-Longwood Screening Facility, Harvard Medical School.
Mtb MbtI inh – blocks the Mycobacterium tuberculosis siderophore enzyme MbtI. P9WFX0. purified MbtI enzyme, fluorescence intensity read-out. inhibition, % (test concentration not listed). actives 0.89% (n = 100,000). AID 493033; in the data active means inhibition mostly above about 56%, no sharp cut-off; inactive means mostly below about 77%
MenB inh – blocks the Mycobacterium tuberculosis MenB enzyme | P9WNP5 | MenB enzyme assay, absorbance read-out | inhibition, % (concentration not given with the values) | actives 0.43% (n = 100,000); in the data active means inhibition above about 21%, passing the limit was not always enough
Target sequence (P9WNP5 whole entry, looked up): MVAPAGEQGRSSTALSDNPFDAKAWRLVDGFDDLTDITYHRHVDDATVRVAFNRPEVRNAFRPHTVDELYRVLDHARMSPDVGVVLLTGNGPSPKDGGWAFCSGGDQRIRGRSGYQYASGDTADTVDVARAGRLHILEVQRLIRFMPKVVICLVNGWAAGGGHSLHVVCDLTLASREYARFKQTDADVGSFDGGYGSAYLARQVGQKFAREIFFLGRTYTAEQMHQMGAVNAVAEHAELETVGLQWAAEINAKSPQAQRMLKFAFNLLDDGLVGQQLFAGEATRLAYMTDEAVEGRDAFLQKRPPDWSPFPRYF
PV pol inh – inhibitors of poliovirus RNA polymerase binding and polymerization; P03300; poliovirus polymerase elongation, fluorescence polarization; stronger effect = lower value; % elongation, % (compound at 16.7 µg/mL); actives 0.66% (n = 150,000); AID 588519; in the data active means % elongation below about 90%
Starred values were filed as active, the others as inactive; x = no result given. A selection: hits, their analogues and other compounds. The true share with any hit is near 1.5%.

SMILES	Mtb MbtI inh	MenB inh	PV pol inh
O=c1c2c(-c3ccccc3)csc2ncn1-n1cccc1	-9	x	105
Cc1sc(NC(=O)Cn2nc(C(F)(F)F)cc2C)c(C(N)=O)c1C	x	3	68*
CS(=O)(=O)N1CCCc2cc(C(=O)NC3CCCCCCC3)ccc21	3	11	100
O=C(NCc1ccccc1)N1CCN(C(c2ccc(F)cc2)c2ccc(F)cc2)CC1	-8	-12	103
NC(=S)N1CCCC1	-3	-16	97
CCCOc1ccc(-c2nc(N3CCCCC3)c3ccccc3n2)cc1	x	x	105
COc1ccc(Cc2nc3ccc(S(=O)(=O)N4CCOCC4)cc3[nH]2)cc1	1	1	100
C=CCn1c(SCc2nnc(-c3cccs3)o2)nc2scc(C3CC3)c2c1=O	6	-17	104
O=c1[nH]c2ccccc2[nH]1	-1	8	94
O=C(NCc1ccccc1CN1CCOCC1)C1CC(=O)N(c2cccc3ccccc23)C1 (stereo unspecified)	1	1	99
Cc1ccc(C)n1-c1ccc(C(=O)NNC2=NCCC2)s1	15	-25	103
c1ccc(-c2nnc(COc3ncnc4sccc34)o2)cc1	133	-4	118
COc1ccc(C)cc1S(=O)(=O)NC(C)(C)C	3	-16	100
NC(=O)c1cc(-c2csc(=NC3CC3)n2/N=C/c2ccccn2)ccc1O	16	-94	106
CCN1C(=O)N(c2ccccc2)P(=S)(N2CCCC2)c2cc3c(cc21)OCCO3 (stereo unspecified)	90*	-18	87*
O=C(Nc1cc(OCC(F)(F)F)cc(OCC(F)(F)C(F)F)c1)c1cccnc1	-6	-22	101
O=c1c2c(nc3cc(-c4ccccc4)[nH]n13)CCC2	-59	9	99
CCOC(=O)C1CCCN(C(=O)CCC2CCCCC2)C1 (stereo unspecified)	-3	x	x
O=C(O)c1ccccc1CSc1nc2ccccc2[nH]1	56*	4	96
CCOc1ccc(C2(C)N([O-])C(CC)=C(c3ccccc3)[N+]2=O)cc1 (stereo unspecified)	-1	-13	98
CN(N)P(=S)(c1ccccc1)N(C)N	93*	4	76*
S=c1nccc(-c2ccccc2)[nH]1	99	-47	83*
Cn1cccc1/C=C/C(=O)OCC(=O)c1ccc(Cl)s1	14	-9	106
CN1/C(=C2\C=NN(C)P2(=S)N2CCCC2)C(C)(C)c2ccccc21 (stereo unspecified)	6	-19	109
Cc1ccc(CCCN)c(C)c1	-13	-12	104
SMILES	Mtb MbtI inh	MenB inh	PV pol inh
CCOC(=O)C1=C(CN(C)C2CCCCC2)NC(=O)NC1c1cccs1 (stereo unspecified)	-1	1	100
NC(=S)NCCc1ccccc1	83*	-50	86*
O=C(COC(=O)Cc1cccs1)NCc1ccc2c(c1)OCO2	9	-28	102
Cc1ccc(C(=O)CC(NCCc2c[nH]c3ccccc23)C(=O)O)cc1 (stereo unspecified)	x	47*	103
CCN1CCOC(CC(=O)Nc2cccc(OC)c2)C1=O (stereo unspecified)	36	-25	104
CC(C)NC(=O)c1ccc(-c2ccc(F)cc2)o1	90	30*	101
CC/C(=N\NC(=O)c1cccnc1)c1cc(F)ccc1O	3	-76	129
COCCn1c(SCC(=O)c2c[nH]c3ccccc23)nc2ccccc2c1=O	-5	-20	103
O=C(Cn1cnc2ccccc2c1=O)Nc1ccccc1C(=O)NCc1ccc2c(c1)OCO2	-6	-30	101
O=c1ccsn1Cc1ccccc1	93*	-116	97
COc1ccc(CCNC(=O)CSc2c3c(nc4cc(Cl)ccc24)CCCC3)c(OC)c1	10	-17	99
Cc1ccc(C(=O)NCC2CCCO2)cc1 (stereo unspecified)	5	8	102
CN(C)S(=O)(=O)c1ccc(C(=O)N2CCN(Cc3ccc4c(c3)OCO4)CC2)cc1	-24	-13	100
Cc1cc(C(=O)OCC(=O)c2ccc3[nH]c(=O)[nH]c3c2)c2ccccc2n1	-3	-10	90*
COC(=O)c1ccc(NC(=O)CSC2=Nc3ccccc3C3CC=NN23)cc1 (stereo unspecified)	-1	-83	x
N#CC1=C(S)NC(=O)C(C#N)C12CCCCC2 (stereo unspecified)	91*	-30	104
O=c1c(=N\O)/c(=N/O)c(=O)c2ccccc12	25	-12	60*
COC(=O)c1ccc2c(c1)sc(=NC(=O)CSC(C)=O)n2C	-1	-21	104
COc1ccc(C(C(=O)NCc2ccccc2)N(Cc2ccco2)C(=O)c2cnccn2)cc1 (stereo unspecified)	-6	36*	99
S=C(S)N1CCCC1	96*	-60	108
CS(=O)(=O)N1CCN(C(=O)CCC(=O)O)CC1	-8	1	101
Cc1cc(C)nc(N(C#N)C(=S)N(C)C)n1	102*	-5	102
CC(C)OCCCNc1ncnc2sc3c(c12)CCCC3	x	x	-2.0*
O=C1C=C(Nc2ccccc2)C(=O)c2ccccc21	7	-16	99
O=C(CSc1nc(-c2cccs2)nc2ccccc12)N1CCNC1=O	0	0	100
SMILES	Mtb MbtI inh	MenB inh	PV pol inh
CC(=O)Nc1cc(Cl)ccc1N1CCOCC1	-6	5	99
COc1ccc(C(=O)Nc2nccs2)cc1OC	-4	-13	99
c1ccc(-c2nc(NC3CCCCC3)s[n+]2-c2ccccc2)cc1	91*	x	100
COc1ccc(CN=Cc2ccnc(SCc3ccc(Cl)cc3Cl)n2)cc1	-16	9	111
CCOC1(O)C(=O)c2ccccc2C(=O)C1(O)OCC (stereo unspecified)	79	x	x
CCCCC(CC)C1OCC(C)O1 (stereo unspecified)	0	17	100
COc1ccc(OCC(O)CN(Cc2ccccc2)Cc2ccccc2)cc1 (stereo unspecified)	5	-11	100
Cc1nnc(N(C)C(=O)CNC(=O)c2ccccc2)s1	5	17	100
c1cncc(CNc2ccc(-c3nc4ncccc4o3)cc2)c1	90	-5	99
COc1ccc2c(c1)nc(SCC(C)O)n2C (stereo unspecified)	2	x	98
O=C(CCN1CCOCC1)c1ccc(Br)cc1	x	3	99
CCN(CC)C(=O)COc1ccccc1C(=O)NCc1ccccc1	-6	27*	102
Cn1cc(NC(=O)NC2CCCCC2)c2ccccc2c1=O	-5	-25	22*
Cc1ccc(S(=O)(=O)Nc2ccc(O)c(Sc3ncn[nH]3)c2)cc1	-8	x	x
O=C(c1ccccc1)N(Cc1ccco1)C1(C(=O)Nc2ccccc2)CCCCC1	-4	x	99
O=C(O)COc1ccc(-c2nnco2)cc1	-1	-31	89*
CC1CCCCN1S(=O)(=O)c1ccccc1C(=O)N1CCCCCC1 (stereo unspecified)	-4	-20	105
C=CCc1cccc(/C=N/n2c(-c3ccccc3C)n[nH]c2=S)c1O	13	-59	98
COc1ccc(OC)c(N2C(=O)C=CC2=O)c1	97*	x	99
N#Cc1c(N2CCCC(O)C2)nc(N)c2c(N)nc3c(c12)CC(=O)N3C12CC3CC(CC(C3)C1)C2 (stereo unspecified)	-14	-25	39*
COC(=O)CN(C)c1nnc(N)s1	96*	-5	91
CCCCN(CC)CCNC(=O)Cn1cc2c(n1)-c1c(oc(C(=O)N3CCCC3)c1C)CC2	x	x	110
Cc1ccc(C)c(OCC(=O)N(Cc2nnc(-c3ccc(Cl)cc3)o2)C2CC2)c1	11	-12	101
O=C(CSc1ccccc1C(=O)N1CCc2ccccc21)NCc1ccco1	11	-15	108
